Activity calls are given as the source filed them.
Experiments:
[1] = A549 cell viability effects, profiling panel, calcein-AM fluorescence, 48 h, basal (AID 1162); conditions: higher = more signal
[2] = adipocyte viability effects, profiling panel, cell-based, 3T3-L1 adipocytes, calcein-AM fluorescence, 48 h, basal (AID 1163); conditions: 3T3-L1 adipocytes viability, higher = more signal
[3] = HepG2 cell viability effects, profiling panel, calcein-AM fluorescence, 48 h, basal (AID 1164); conditions: higher = more signal
[4] = MM1S cell viability effects, profiling panel, calcein-AM fluorescence, 48 h, basal (AID 1165); conditions: higher = more signal;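 further: viability of MM1S multiple myeloma cells under basal unstimulated conditions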
[5] = basal RPMI8226 viability, no added stimulus, profiling panel, cell-based, calcein-AM fluorescence, 48 h, PK04 Diversity Set (AID 1166); conditions: RPMI8226 myeloma viability, higher = more signal;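 further: cells grown under basal conditions without added stimulus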
[6] = basal HepG2 mitochondrial membrane potential changes, profiling panel, cell-based, JC-1 fluorescence, 24 h, 100 nL compound (AID 1167); conditions: higher = more signal
[7] = basal 3T3-L1 adipocyte mitochondrial potential changes, profiling panel, cell-based, JC-1 fluorescence, 3T3-L1 adipocytes, 24 h, 100 nL compound (AID 1168); conditions: JC-1 mitochondrial fluorescence, higher = more signal, called active from +8 up or from −8 down
[8] = basal RPMI8226 mitochondrial membrane potential changes, profiling panel, cell-based, JC-1 fluorescence, 24 h, 100 nL compound (AID 1169); conditions: RPMI8226 myeloma, JC-1 mitochondrial potential fluorescence, higher = more signal
[9] = basal MM1S mitochondrial membrane potential changes, profiling panel, cell-based, JC-1 fluorescence, 24 h, 100 nL compound (AID 1170); conditions: higher = more signal
[10] = A549 lung cancer cell viability effects, profiling panel, resazurin fluorescence, 24 h, PK04 Diversity Set (AID 1171); conditions: higher = more signal, called active from +8 up or from −8 down
Further: test concentration not given here.

Row | SMILES | z-score [1] | z-score [2] | z-score [3] | z-score [4] | z-score [5] | z-score [6] | z-score [7] | z-score [8] | z-score [9] | z-score [10]
1 | COC(=O)[C@@]1(Cc2ccc(OC)cc2)[C@@H]2[C@@H](CC(=O)[C@H]2CC(=O)C(=O)N(C)C)CN1C(=O)c1ccccc1 | -1.45 | -0.18 | -0.923 | -2.24 | -4.62 | 1.1 | -0.169 (inactive) | -0.735 | -2.16 | -2.28 (inactive)
2 | C=C(COC)/C(=C/C[C@@H](OC(=O)c1ccncc1)c1ccccc1OCCO)c1cnc2ccccc2c1 | 0.746 | 0.317 | -0.316 | -3.18 | -0.986 | 2.78 | -1.16 (inactive) | -0.527 | 1.61 | 0.268 (inactive)
3 | O=C1O[C@H](c2ccccc2)[C@H](c2ccccc2)N2[C@H]1[C@@H](C(=O)N1CCCCCCC1)[C@]1(C(=O)Nc3ccc(C#CCCO)cc31)[C@H]2c1ccc(O)cc1 | 1.53 | 0.0496 | 1.22 | -0.149 | 0.0392 | 0.638 | 0.547 (inactive) | -0.146 | -0.979 | 0.798 (inactive)
4 | C=CC[C@]1(C(N)=O)N=C(c2ccc(OCCCO)cc2)O[C@H]1c1ccccc1N=[N+]=[N-] | 0.772 | 0.46 | 1.49 | -1.04 | 0.656 | 0.462 | 0.903 (inactive) | -0.514 | -0.747 | -0.752 (inactive)
5 | CC(C)c1ccc(NN2C(C(O)C(C)c3ccccc3)C=CC3C(=O)N(c4ccccc4)C(=O)C32)cc1 (stereo not given) | -0.625 | -0.856 | -1.03 | -1.1 | -1.34 | -2.13 | -1.75 (inactive) | -0.628 | -0.102 | -0.868 (inactive)
6 | CC1C2C(CCCO)=CC(C3C(=O)N(C(N)=O)C(=O)C23)N1Cc1cccc(OC(F)(F)F)c1 (stereo not given) | -0.846 | -0.528 | 0.192 | -0.486 | 0.244 | -0.632 | -0.795 (inactive) | 0.787 | -0.547 | -0.13 (inactive)
7 | CC(C)C[C@@H]1NC(=O)[C@@H]2C[C@H](C(=O)NCCCCCCNC(=O)CS)[C@H](c3ccc(O)cc3)N2C1=O | 0.191 | 0.963 | -0.892 | -0.523 | 0.037 | -1.69 | -0.226 (inactive) | -0.684 | -0.391 | -0.399 (inactive)
8 | [N-]=[N+]=Nc1ccccc1C[C@@]1(C(=O)NCC(O)CO)N=C(c2ccc(OCCCO)cc2)O[C@@H]1c1ccccc1N=[N+]=[N-] (stereo not given in full) | -3.97 | -0.0164 | -4.63 | -3.55 | -3.85 | -2 | -0.264 (inactive) | -1.21 | -1.34 | -3.27 (inactive)
9 | CC1C2C(CCCO)=CC(C3C(=O)N(C)C(=O)C23)N1Cc1cccc(OC(F)(F)F)c1 (stereo not given) | -0.45 | 0.924 | -0.399 | -0.83 | -0.423 | 0.779 | 0.0323 (inactive) | 0.258 | 0.675 | -0.791 (inactive)
10 | CC(C)[Si](C#Cc1ccccc1)(O[C@H](c1ccccc1)c1cn(Cc2ccccc2)nn1)C(C)C | -1.6 | -0.433 | -2.13 | -1.8 | -2.46 | -1.19 | 0.24 (inactive) | -0.425 | -0.0328 | -0.486 (inactive)
11 | COC(=O)[C@@]1(Cc2ccc(F)cc2)[C@H]2c3cc(C(=O)N(C)C)n(CCF)c3C[C@H]2CN1C(=O)c1ccccc1 | -0.063 | -0.138 | 0.121 | 0.066 | 0.266 | -0.0126 | 0.696 (inactive) | -0.37 | 0.328 | -0.957 (inactive)
12 | COc1ccc(C(O)C2C=CC3C(=O)N(c4ccccc4)C(=O)C3N2Nc2ccccc2F)c2ccccc12 (stereo not given) | 0.23 | -0.229 | -0.737 | -1.91 | -1.61 | -1.78 | 0.385 (inactive) | -0.172 | -0.754 | 0.473 (inactive)
13 | COc1cc2c(cc1O)C(C)N(Cc1sc3ccccc3c1Cl)CC2 (stereo not given) | 0.0824 | -0.0046 | -0.0238 | 0.141 | 0.624 | -1.08 | -0.632 (inactive) | 0.838 | -0.995 | -0.205 (inactive)
14 | COCCOC(=O)N1C(=O)[C@@]2(c3cc(C#CCNC(N)=O)ccc31)[C@H](C(=O)N1CCN(c3ncccn3)CC1)[C@H]1C(=O)O[C@H](c3ccccc3)[C@H](c3ccccc3)N1[C@@H]2c1ccc(O)cc1 | 0.722 | -0.118 | 0.568 | 0.445 | 1.17 | 0.866 | -0.709 (inactive) | -0.0604 | -0.564 | -0.824 (inactive)
15 | CC(C)[Si]1(C(C)C)OCc2cc(-c3ccc(-c4ccc(Cl)c(Cl)c4)o3)nc(-c3ccc(Oc4ccccc4)cc3)c21 | -0.222 | -1.06 | -0.879 | 0.0719 | -0.605 | 0.213 | -0.966 (inactive) | 0.17 | 0.0397 | -0.232 (inactive)
16 | C=CC[C@]1(C(=O)NCCN2CCOCC2)N=C(c2ccc(OCCCO)cc2)O[C@H]1c1ccccc1 | -0.139 | -0.0761 | -0.0656 | -0.736 | 0.0634 | -0.607 | -0.442 (inactive) | -0.176 | -0.255 | 1.63 (inactive)
17 | OCCCc1cc[n+](Cc2cc3c(cc2Br)OCO3)cc1 | -0.322 | 0.504 | -0.325 | 0.4 | -0.419 | 0.138 | 0.506 (inactive) | -0.437 | 1.39 | -0.298 (inactive)
18 | CCCN1C(=O)[C@@]2(c3ccc([N+](=O)[O-])cc3)CC(=O)N(C3CCCCC3)[C@@H]2c2ccc(CO)cc21 | -0.522 | -0.952 | -0.574 | -0.679 | -0.173 | -1.19 | -0.626 (inactive) | -0.696 | -0.868 | -0.291 (inactive)
19 | CCCCCCc1nc(Cc2cc(OC)c(OC)c(OC)c2)c(C)c2c1[Si](C(C)C)(C(C)C)OC2 | 0.106 | 0.986 | -0.348 | 0.286 | -3.41 | 4.95 | 0.835 (inactive) | -0.651 | 0.0845 | 0.504 (inactive)
20 | [N-]=[N+]=NCc1ccccc1C[C@@]1(C(=O)NCCN2CCOCC2)N=C(c2ccc(OCCCO)cc2)O[C@@H]1c1ccccc1 | 0.0171 | -0.221 | -1.04 | -2.72 | -1.99 | -0.3 | 0.556 (inactive) | -1.18 | -0.956 | -0.112 (inactive)
21 | COCCOC(=O)N1C(=O)[C@@]2(c3ccccc31)[C@H](C(=O)Nc1nc3ccccc3s1)[C@H]1C(=O)O[C@H](c3ccccc3)[C@H](c3ccccc3)N1[C@@H]2c1ccccc1OCCO | -0.905 | 0.679 | -0.899 | -0.975 | -1.48 | -2.27 | 2.21 (inactive) | -0.796 | -0.61 | 0.101 (inactive)
22 | CC(C)C[C@@H]1NC(=O)[C@H]2C[C@@H](C(=O)O)[C@@H](c3cccc(OCCO)c3)N2C1=O | -0.218 | -0.234 | -0.072 | -1.36 | -0.0757 | 0.664 | -0.115 (inactive) | -0.0946 | -0.449 | 0.668 (inactive)
23 | C=CCOC(=O)[C@H]1[C@@H]2C(=O)O[C@@H](c3ccccc3)[C@@H](c3ccccc3)N2[C@@H](c2ccc(OCCOC(=O)[C@H]3C[C@H]4C(=O)NCC(=O)N4[C@H]3c3cccc(OCCO)c3)cc2)[C@]12C(=O)Nc1ccc(I)cc12 | 0.0164 | 0.656 | 0.902 | -0.223 | 0.491 | -0.777 | -0.00167 (inactive) | -0.554 | -1.28 | 0.592 (inactive)
24 | Cc1ccc(S[C@]2(C(=O)NCc3ccccc3)CC(=O)N(Cc3ccccc3Cl)[C@@H]2c2ccc(CO)cc2)cc1 | -0.643 | 0.9 | 0.191 | 0.0218 | -1.25 | 0.0273 | -0.537 (inactive) | -0.517 | 0.666 | 0.0338 (inactive)
25 | C=CC[C@H](O)c1ccc(O)c2ccccc12 | 0.902 | -0.0385 | -0.817 | -2.84 | -3.71 | -2.13 | 0.241 (inactive) | -0.752 | -1.71 | -0.409 (inactive)
26 | C=C(CC1([C@@H](NP(=O)(c2ccccc2)c2ccccc2)[C@H]2C[C@@H]2CCCC)CC1)c1cccc(OC)c1 | -1.61 | -0.803 | -0.96 | -3.47 | -4.72 | -1.28 | -0.532 (inactive) | -0.799 | -0.366 | 6.21 (inactive)
27 | CCCCC(=C=CC[C@@H](O)c1ccccc1OCCO)C[C@@H](O)c1ccccn1 | -0.158 | -0.48 | 0.242 | -0.35 | -0.84 | -0.16 | 0.341 (inactive) | 0.495 | -0.179 | 0.756 (inactive)
28 | CCOC(=O)C=C1C[C@@H](c2cccc([N+](=O)[O-])c2)O[C@@H](c2cccc([N+](=O)[O-])c2)O1 | -0.865 | -0.477 | 0.177 | -0.71 | -0.588 | 3.97 | 0.94 (inactive) | 0.779 | -0.351 | 1.44 (inactive)

Reference: PubChem BioAssay
